Compound activity deposited in PubChem BioAssay by several laboratories.
CF NFkB block = cystic fibrosis NF-kB activation inhibition | 360,000 tested, 0.86% active | AID 588850 | inhibition, % at 5 µM | KKLEB NF-kB-GFP reporter, PAF-induced, GFP fluorescence overnight;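 active = at least 50% inhibition at 5 µM, scaled per plate between neutral and stimulator controls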;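 note: PAF is a Pseudomonas aeruginosa culture filtrate used as stimulus; plate controls were PAF-stimulated DMSO wells for no effect and unstimulated DMSO wells for full effect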
Peg3 prom inh = inhibitors of Peg3 promoter; inhibition, % at 20 µM; HeLa PEG-Prom luciferase reporter, luminescence, overnight; AID 588405; 360,000 tested, 1.7% active;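 active = inhibition of at least 50% at 20 µM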
MITF TRPM1 inh = MITF TRPM1 promoter inhibition in SK-MEL-5 cells | SK-MEL-5 TRPM1 promoter luciferase, 24 h | inhibition, % at 12.5 µM | 330,000 tested, 0.83% active | AID 488899;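 active = mean inhibition across replicates of 60% or more, whatever share of single replicates reaches that level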
ABHD5-PLIN5 inh = inhibitors of human ABHD5-perilipin-5 interaction | AID 602281 | inhibition, % at 4 µM | Split G. princeps luciferase complementation, luminescence, 4 h | 360,000 tested, 0.78% active;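 active = inhibition above the mean inhibition across every tested compound plus 3 SD, cut at about 22% in these data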;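 note: 0% = DMSO only wells and the 100% control is not disclosed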
Target sequence (Q00G26 whole entry, looked up): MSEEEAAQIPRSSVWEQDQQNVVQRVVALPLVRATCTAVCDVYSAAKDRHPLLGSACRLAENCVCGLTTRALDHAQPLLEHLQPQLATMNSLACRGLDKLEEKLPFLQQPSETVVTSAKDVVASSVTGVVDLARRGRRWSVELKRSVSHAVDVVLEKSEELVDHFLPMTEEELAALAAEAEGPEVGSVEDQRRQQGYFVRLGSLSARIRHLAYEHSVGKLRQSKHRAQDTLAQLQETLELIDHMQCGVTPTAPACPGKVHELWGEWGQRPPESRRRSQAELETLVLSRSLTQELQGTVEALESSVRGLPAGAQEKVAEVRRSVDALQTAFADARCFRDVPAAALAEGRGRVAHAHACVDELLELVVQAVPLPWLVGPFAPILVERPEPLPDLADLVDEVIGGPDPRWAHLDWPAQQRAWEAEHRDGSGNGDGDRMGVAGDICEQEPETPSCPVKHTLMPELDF
Target sequence (Q8WTS1 whole entry, looked up): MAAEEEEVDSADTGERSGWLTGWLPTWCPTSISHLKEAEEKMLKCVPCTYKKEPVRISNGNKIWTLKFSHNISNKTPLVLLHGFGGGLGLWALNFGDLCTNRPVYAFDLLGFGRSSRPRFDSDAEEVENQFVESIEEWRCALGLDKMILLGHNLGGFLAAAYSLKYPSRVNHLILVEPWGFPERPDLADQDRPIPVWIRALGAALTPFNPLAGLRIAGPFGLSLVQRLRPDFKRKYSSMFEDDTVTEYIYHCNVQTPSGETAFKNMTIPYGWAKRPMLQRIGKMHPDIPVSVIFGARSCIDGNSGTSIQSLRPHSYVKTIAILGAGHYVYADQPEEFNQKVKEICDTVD
HIF-2a block = blocks HIF-2a reporter activity. 786-0 RCC cells HIF-2a reporter, luciferase luminescence, overnight. inhibition, % at 18.8 µM. 360,000 tested, 0.72% active. AID 624352;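 active = inhibition of the luminescence signal of 40% or more relative to plate controls, in a single-dose primary screen at 18.75 µM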
KKLEB cytotox = reduces viability of KKLEB cystic fibrosis airway cells | KKLEB CF airway cells viability, ATPlite luminescence, overnight; stronger effect = lower value; cells stimulated with P. aeruginosa culture filtrate | activity change (cytotoxicity), % at 5 µM | 360,000 tested, 0.36% active;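 active = corrected activity change at or below -50% at 5 µM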
Mdm2-MdmX confirm = confirmation of inhibitors of human Mdm2/MdmX interaction, set 2. shares compounds with HIF-2a block. 740 tested, 99% active. AID 504601. SaOS-2 split-luciferase Mdm2/MdmX complementation, luminescence. inhibition, % at 8 µM;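 active = mean inhibition of the luminescence signal across two replicates at or above 26 percent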
HIF-2a conf = confirmation of HIF-2a inhibitors; shares compounds with HIF-2a block; 786-0 RCC cells, HIF-2a luciferase reporter luminescence, overnight; inhibition, % at 18.8 µM; 1,800 tested, 56% active; AID 651580;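 active = mean inhibition across four replicates of at least 40 percent at the single tested concentration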
HIF-1a cs = HIF-1a inhibition counter-screen for HIF-2a hits; shares compounds with HIF-2a block; MiaPaCa-2 HIF-1a luciferase reporter, desferoxamine, overnight; inhibition, % at 18.8 µM; 1,800 tested, 72% active; AID 651589;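 active = mean inhibition of the reporter signal across four replicates at the single tested dose of 50% or more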
The depositor's hits bear a star; nt = not tested or not shown. Compounds with a hit are over-represented: about 3% of the library has one in this group of screens.

SMILES | CF NFkB block | Peg3 prom inh | MITF TRPM1 inh | ABHD5-PLIN5 inh | HIF-2a block | KKLEB cytotox | HIF-2a conf | HIF-1a cs | others
COc1ccc(C(CNC(=O)c2cccc(NC(=O)c3cccs3)c2)N2CCCC2)cc1 (stereo not given) | -3 | 15 | -26 | 0 | 4 | -5 | nt | nt
Oc1ccc(NC(=S)N=Nc2c(O)[nH]c3ccc(Br)cc23)cc1 | 44 | 40 | 40 | -7 | 4 | -16 | nt | nt
CCCCCCN1C[C@H](n2cc(COC(=O)c3ccccc3)nn2)[C@@H](O)C[C@@H]1c1ccccc1 | 24 | 13 | nt | -10 | 8 | -12 | nt | nt
O=c1[nH]cc(S(=O)(=O)N2CCN(c3ccccc3F)CC2)c(=O)[nH]1 | 8 | -9 | nt | 2 | -3 | 6 | nt | nt
Cc1cccc(NC(=S)NNc2ncc(C(F)(F)F)cc2Cl)c1 | -1 | 21 | 23 | 0 | 50* | -5 | 57* | 17
CCOC(=O)C1=C(O)/C(=C/c2cn(CC(=O)NCC3CCCO3)c3ccccc23)SC1=Nc1ccc(C)cc1 (stereo not given) | 58* | 59* | 88* | -5 | -19 | -56* | nt | nt | Mdm2-MdmX confirm=86*
N#Cc1ccccc1COc1ccc(/C=C/C(=O)O)cc1 | 3 | 10 | 55 | 1 | 87* | -6 | 89* | 56*
COc1ccc(C(=O)/C=C/C(=O)N(CC(=O)NC2CCCCC2)Cc2ccc(F)cc2)c(O)c1 | 37 | 102* | 99* | 18 | 64* | -42 | 58* | 105*
COc1ccc(C(C)C)cc1-c1cncc(NC(C)=O)n1 | -13 | -4 | nt | 0 | 15 | 7 | nt | nt
c1ccc(-c2c(-c3ccccc3)n(Cc3ccco3)c3ncnc(NCCCn4ccnc4)c23)cc1 | 22 | 37 | 6 | 15 | 49* | -6 | 34 | 101*
CCOC(=O)c1c(C)n(-c2ccc(F)cc2)c2ccc(O)cc12 | 12 | 21 | 24 | -6 | 16 | -9 | nt | nt
COc1ccc(CCNC(=O)c2cc3c(=O)n4cccc(C)c4nc3n(Cc3ccco3)c2=N)cc1OC | 14 | -3 | 3 | 16 | 60* | -8 | -4 | 41 | Mdm2-MdmX confirm=17
O=C(CC(C(=O)c1ccccc1)c1ccccc1)c1ccccc1 (stereo not given) | 16 | 13 | 1 | -2 | -37 | 2 | nt | nt
O=C(Nc1ccc(OC(F)(F)C(F)F)c(NC(=O)c2cccc(F)c2)c1)c1cccc(F)c1 | 12 | -55 | -24 | -5 | -98 | -7 | nt | nt
O=[N+]([O-])c1c(Nc2ccccc2O)cc(Cl)c2nonc12 | 80* | 100* | 106* | 63* | 95* | -6 | 98* | 99* | Mdm2-MdmX confirm=103*
CCCNC(=O)c1ccc(Cn2cc(-c3ccc(OC)cc3)nc2C(C)N)cc1 (stereo not given) | 7 | -118 | -32 | -4 | -126 | -5 | nt | nt
CC(=O)Nc1ccc(NC(=O)c2c([N+](=O)[O-])c(C(C)(C)C)nn2C)cc1 | 4 | 2 | 11 | 5 | 60* | 8 | 67* | 36
NC(=O)c1ccc(Cl)c2ccccc12 | 14 | -17 | 1 | -3 | 58* | -8 | 4 | 28
O=C(CCl)Nc1ccc(-c2ccccc2)cc1 | 33 | 104* | 65* | -1 | 15 | -16 | nt | nt | Mdm2-MdmX confirm=102*
O=[N+]([O-])c1ccc(Oc2cccc(Br)c2)c2ccncc12 | 32 | 36 | 13 | -5 | 45* | -23 | 29 | 77*
CN1CCN(CC(O)COc2ccccc2)CC1 (stereo not given) | -2 | 5 | 5 | 6 | 8 | 5 | nt | nt
Cc1sc2nc(SCC(=O)NCc3ccco3)n(-c3ccccc3)c(=O)c2c1C | -14 | 10 | -2 | -1 | 0 | 1 | nt | nt
O=C(NCCC1CCCCN1S(=O)(=O)c1ccc(F)cc1)C(=O)NCc1ccccn1 (stereo not given) | -15 | -10 | -5 | -8 | 10 | 10 | nt | nt
CN(C(=S)NC(=O)Cc1ccccc1)c1ccccc1 | 0 | -51 | -6 | 0 | -80 | -5 | nt | nt
O=C1c2ccc3c4c(ccc(c24)C(=O)N1c1cccc(O)c1)CC3 | -148 | -21 | -1 | -2 | 16 | 4 | nt | nt
SMILES | CF NFkB block | Peg3 prom inh | MITF TRPM1 inh | ABHD5-PLIN5 inh | HIF-2a block | KKLEB cytotox | HIF-2a conf | HIF-1a cs | others
Oc1cccc2ccc(Nc3ccccn3)nc12 | 60* | 102* | 86* | 1 | 95* | -67* | 79* | 105* | Mdm2-MdmX confirm=103*
CC(C)(C)CCN1CCC(CN2CCNC(=O)C2=O)CC1 | -7 | -9 | 10 | -14 | 2 | 9 | nt | nt
CCCc1nnc(SCC(=O)NC2CCCCC2)n1CCOC | 1 | 9 | 7 | 16 | 1 | -5 | nt | nt
COc1cccc(NC(=O)CSc2nc3c([nH]c4ccccc43)c(=O)n2C)c1 | 2 | 59* | 31 | 1 | 51* | -17 | 0 | 26
Cc1ccccc1NC(=O)CN1C(=O)S/C(=C/c2cccnc2)C1=O | 5 | 1 | -10 | 6 | 2 | -6 | nt | nt
Cc1ccc(S(=O)(=O)Nc2ccc3c(c2)nc(CCN2CCCC2)n3C)cc1 | -4 | 13 | 16 | 19 | 11 | 32 | nt | nt
Nc1c(N(CCC2=CCCCC2)C(=O)c2ccco2)c(=O)[nH]c(=O)n1Cc1ccccc1 | 20 | 2 | 10 | -3 | 16 | -7 | nt | nt
Cc1ccccc1Oc1cc(-n2ncc(Cl)c(Cl)c2=O)ncn1 | 96* | 105* | 94* | 9 | 98* | -100* | 100* | 106*
Cc1ccc(C(C)C)c(OCc2nn(CC(=O)c3ccc(Cl)cc3)c3[n+]2CCCCC3)c1 | 41 | 112* | 67* | 20 | 49* | -25 | 16 | 106*
COc1cccc(NC(=O)c2cc3c(=O)n4ccccc4nc3n(CC(C)C)c2=N)c1 | -13 | -8 | 60 | 3 | -10 | 10 | nt | nt | Mdm2-MdmX confirm=36*
Cc1nc(S(=O)(=O)N(C)c2ccccc2)c(C#N)c(C)c1Cl | 14 | 54* | 21 | -6 | 14 | -6 | nt | nt | Mdm2-MdmX confirm=103*
CCN1CCCC1CNC(=O)C1CCN(Cc2nc(-c3cccc(Br)c3)oc2C)CC1 (stereo not given) | 20 | 91* | 59 | 7 | 66* | -22 | 19 | 104*
CCCc1ccc(-c2ccc(/C=C/C(=O)O)cc2)nc1 | -13 | 39 | 86* | 5 | 87* | -11 | 89* | 91*
COc1ccc(CCNC(=O)c2cccs2)cc1OC | -6 | -4 | 2 | 7 | 2 | 0 | nt | nt
